# Screening results deposited in PubChem BioAssay by National Center for Advancing Translational Sciences (NCATS).
# Shown are actives, neighbours in structure and some others; about 10% of the full set was active somewhere.
# VDR inh: blocks the human vitamin D receptor; VDR-SRC2-3 peptide fluorescence polarization, 2 h; Potency, µM, without a hit: max response, negative = inhibition, actives largely listed as inhibitors; actives 0.93% (n = 400,000); AID 504847; also: potency is read from the fitted curve at half-maximal effect
# Target sequence (P11473 whole entry, looked up): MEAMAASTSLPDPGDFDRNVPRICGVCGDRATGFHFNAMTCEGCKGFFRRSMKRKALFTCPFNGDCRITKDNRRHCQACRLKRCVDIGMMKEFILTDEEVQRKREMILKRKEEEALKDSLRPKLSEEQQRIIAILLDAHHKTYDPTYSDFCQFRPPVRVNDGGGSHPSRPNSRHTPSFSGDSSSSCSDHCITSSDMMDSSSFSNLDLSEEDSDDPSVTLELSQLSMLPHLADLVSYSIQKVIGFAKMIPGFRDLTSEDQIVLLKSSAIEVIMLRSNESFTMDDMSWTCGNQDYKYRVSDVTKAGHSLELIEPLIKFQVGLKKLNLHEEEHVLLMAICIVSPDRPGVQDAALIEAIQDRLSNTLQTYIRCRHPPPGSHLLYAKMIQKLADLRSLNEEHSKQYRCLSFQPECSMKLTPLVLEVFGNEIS
#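 Compounds are added to VDR with labelled SRC2-3 coactivator peptide and held 2 h at room temperature. Inhibition of the VDR–peptide interaction is then read as a change in fluorescence polarization.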
# CCT modulator: cytosolic chaperonin activity modulation. purified chaperonin ATPase assay, HTRF ADP detection, 30 min. activity change, % (concentration not given with the values), hits read low. actives 0.3% (n = 360,000). AID 651819; in the data active = activity change below about -30%
#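 ATPase activity: ADP formed was measured by HTRF Transcreener (665/615 nm ratio) after 30 min at 37 deg C with 10 uM ATP. Compounds screened at one 76 uM concentration against 40 or 20 nM TRiC in Tris pH 7.4/KCl/MgCl2/DTT buffer.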
# Mm-Cpn inhibitor: blocks the Methanococcus maripaludis chaperonin Mm-Cpn | purified Mm-Cpn ATPase, ADP Transcreener TR-FRET | Potency, µM (series often up to 76.9 µM), inactives show at the top dose activity, negative = inhibition, usual class: inhibitors | actives 0.031% (n = 330,000) | AID 504842; also: potency is read from the fitted curve at half-maximal effect; nearly all actives have a fitted effect of over 80% in size
#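 Reaction buffer contained 30 mM Tris pH 7.4, 100 mM KCl, 5 mM MgCl2 and 1 mM DTT. Mm-CPN (25 nM final) hydrolysed 10 uM ATP over 30 min at 37°C; ADP was read by HTRF.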
# G9a block: G9a (human) methyltransferase inhibition. Potency, µM (top dose mostly 102 µM), for the others: top-dose activity, negative = inhibition, actives largely listed as inhibitors. G9a H3K9 monomethylation, AlphaScreen, 2 h. actives 8.8% (n = 350,000). Q96KQ7; also: potency is read from the fitted curve at half-maximal effect; nearly all actives have a fitted effect of over 75% in size
# Target sequence (Q96KQ7 913-1193 limits assumed): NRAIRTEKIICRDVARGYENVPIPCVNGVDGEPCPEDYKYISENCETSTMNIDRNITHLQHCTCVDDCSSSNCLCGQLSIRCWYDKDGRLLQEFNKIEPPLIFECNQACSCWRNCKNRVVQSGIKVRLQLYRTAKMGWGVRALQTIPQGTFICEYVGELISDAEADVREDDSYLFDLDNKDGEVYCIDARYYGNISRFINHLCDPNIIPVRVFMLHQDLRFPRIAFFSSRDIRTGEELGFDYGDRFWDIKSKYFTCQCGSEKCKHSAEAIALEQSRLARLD
#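 Compounds were preincubated with 20 nM G9a for 15 min, after which biotinylated H3K9 peptide (500 nM) and SAM (20 uM) started a 2 h room-temperature reaction. Monomethylated product was quantified by antibody-based AlphaScreen chemiluminescence.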
# PLK1 PBD block: blocks phosphopeptide binding to human PLK1 polo-box domain | P53350 | Plk1 PBD binding of FITC phosphopeptide, fluorescence polarization | actives 2.8% (n = 360,000) | Potency, µM, for inactives: max response, negative = inhibition, most hits filed as inhibitors | AID 720504; also: potency is read from the fitted curve at half-maximal effect; series mostly up to about 57 µM; nearly all actives have a fitted effect of over 65% in size
# Sfp inh: Sfp phosphopantetheinyl transferase inhibition; Potency, µM, inactives show largest response in the series, negative = inhibition, actives largely listed as inhibitors; actives 3.5% (n = 310,000); Q9F4F7; AID 1490; Biochemical Sfp PPTase activity, qHTS;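 also: the enzyme is Sfp with the accession as filed and its product quenches rhodamine fluorescence; potency is read from the fitted curve at half-maximal effect; 0% = enzyme reaction without inhibitor and -100% = no enzyme wells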
#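 Fluorescence-quenching assay with 15 nM Sfp, 5 uM rhodamine-CoA and 12.5 uM BHQ-2-labelled ybbR peptide in pH 7.6 Hepes/MgCl2 buffer. Enzyme was pre-incubated with compound for 15 min at room temperature. Rate was taken from the 30-min fluorescence change (525/598 nm).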
# * marks the source's active call; other numbers are inactive results; ? = inconclusive; . = no result given; ! = not confirmed by another sample; [ ] = remark or other dose. Unless noted, calls follow the shape of the dose curve; as a rule, active = well fitted curve in the direction sought with a large enough effect; inconclusive = small, poorly fitted or top-dose-only effect, or another doubt; inactive = no such curve, though single readings can be large; an effect the other way counts as inactive or inconclusive. Unless noted, % is scaled to controls: 0 for no effect and ±100 for the full control effect.
SMILES,VDR inh,CCT modulator,Mm-Cpn inhibitor,G9a block,PLK1 PBD block,Sfp inh
CCS(=O)(=O)c1ncc(N(Cc2ccco2)Cc2sccc2C)c(C(=O)Nc2cc(C)ccc2C)n1,4.8%,.,.,-0.9%[59 µM],.,.
CCOC(=O)c1c(S(=O)(=O)NCC(=O)N2CCN(c3cccc(Cl)c3)CC2)c(C)n(C)c1C,7.9%,.,.,-27.0%[59 µM],.,.
Cc1ccc(NC(N)=S)cc1,-5.5%,-2.1,0.8%,-16.2%[59 µM],-0.4%,4.3%
CCOc1ccc(CNC(=O)Cn2nc(C)c3c(C)n(-c4ccc(C)cc4)nc3c2=O)cc1,-19.3%,-0.9,0.0%,15.6%,29.9µM*,-13.5%
NNS(=O)(=O)c1ccc(N2CCCC2=O)c([N+](=O)[O-])c1,?,-0.5,1.7%,10µM*,26.7µM*,?
COc1ccc(-c2cc(C)no2)cc1S(=O)(=O)N1CCOc2ccccc21,-16.7%,-81.1*,-8.8%,15.4%,2.9%,34.0%
CCOC(=O)Cn1c(-c2cccnc2Cl)nc2cc(C)c(C)cc21,6.9%,-33.9*,0.3%,7.2%,-3.6%,23.1%
CCc1nn2c(=O)cc(COC(=O)c3ccccc3NC(=O)COc3ccccc3C)nc2s1,10.9%,.,.,-5.0%[59 µM],.,.
Cc1ccccc1CC(=O)Nc1sc(C(C)C)cc1C(=O)N1CCOCC1,-3.9%,-3.1,0.9%,17.6%,-1.6%,-17.0%
O=C1Nc2ccccc2C1Cc1ccccn1 (configuration not stated),1.2%,-6.2,0.4%,?,-5.3%,-6.7%
CCC(C)OC(=O)C1=C(C)NC2=C(C(=O)C(C(=O)OC)C(C)C2)C1c1ccc(N(C)C)cc1 (configuration not stated),-7.5%,0.2,-1.0%,5.01µM*,-10.0%,-8.9%
Clc1ccccc1-c1nc(-c2cccnc2)no1,3.6%,-0.2,.,35.1%[59 µM],-2.7%,8.0%
Fc1ccc2nc(Nc3ccccc3)sc2c1,-9.8%,-1.8,-3.1%,7.5%,-9.7%,11.5%
COc1cccc(CN2CCN(S(=O)(=O)c3ccccc3)CC2)c1OC,1.6%,-5.8,.,.,-0.1%,.
O=C(Cn1sc2ccccc2c1=O)NC12CC3CC(CC(C3)C1)C2,?,0.8,1.4%,?,2.99µM*,2.51µM*
O=C(COc1cccc(Cl)c1)Nc1nc(-c2ccc(S(=O)(=O)N3CCOCC3)cc2)cs1,-6.0%,-3.2,39.8µM*,-36.8%[59 µM],-17.9%,16.6%
CCOC(=O)C1CCCN(CC(O)COc2ccc(OC)cc2C(C)(C)C)C1 (configuration not stated),-1.8%,0.4,-6.0%,12.6µM*,-0.6%,-12.4%
COc1ccc(C(=O)NCC(=O)OCC(=O)N2N=C(c3ccc(Cl)cc3)CC2c2ccco2)cc1OC (configuration not stated),4.7%,-1.3,-10.0%,20µM*,-4.6%,8.4%
O=C(COc1ccccc1F)Nc1nnc(SCc2cc(=O)n3ccccc3n2)s1,14.8%,.,.,14.1%[59 µM],.,.
O=C(CN1CCCC1)Nc1c2c(nc3ccccc13)N(Cc1ccccc1)CC2,9.5%,0.5,-2.9%,?,-9.2%,14.1µM*
Cc1ccc(NC(=O)C2CCN(S(=O)(=O)c3ccc4c(c3)CCCC(=O)N4)CC2)c(Cl)c1,9.0%,.,.,-4.3%[59 µM],.,.
COCCn1c(SCC(=O)N2CCCC2)nnc1C(C)C,-3.9%,-0.6,-2.8%,-21.7%,-1.1%,22.0%
COc1ccc(NC(=O)c2cc3c(=O)n(C)c4ccccc4c3n2C)cc1OC,-18.3%,-31.6*,1.9%,9.6%,-3.6%,?
OC1(c2ccccc2Cl)NN=C2CCCCCN21 (configuration not stated),-7.1%,-0.4,-1.2%,79.4µM*,-7.0%,0.8%
COc1ccc(CCNC(=O)Cc2ccc(OC)c(OC)c2)cc1OC,12.9%,-2.5,.,-8.4%[59 µM],-10.7%,15.9%
SMILES,VDR inh,CCT modulator,Mm-Cpn inhibitor,G9a block,PLK1 PBD block,Sfp inh
COc1ccccc1C(=O)Nc1ccc(C(=O)OCc2cc(=O)n3c4c(sc3n2)CCCC4)cc1,2.7%,.,.,-1.3%[59 µM],.,.
CCSc1nnc2n(-c3cccc(C)c3)c(=O)c3c4c(sc3n12)CCCC4,6.9%,.,.,-44.4%[59 µM],.,.
Cc1cc(C)cc(-n2c(C)cc(C(=S)N3CCOCC3)c2C)c1,-22.4%,-1.4,-0.5%,4.47µM*,18.9µM*,?
NC(=O)CCN1CCCCC1,-6.2%,0.0,0.6%,2.8%[0.501 µM],0.6%,-6.9%
COc1cccc(C(=O)/C=C/Nc2ccc(S(=O)(=O)Nc3cccc(C(C)=O)c3)cc2)c1,-12.0%,-2.3,-20.9%,?,1.1%,11.9%
CN1CCc2cccc3c2[C@H]1Cc1ccc(O)c(O)c1-3,35.5µM*!,-2.6,0.3%,1.41µM*,37.7µM*!,39.8µM*
Cc1[nH]c2ccccc2c1/C=N/NC(=O)CCC(=O)NCc1ccccc1,-21.3%,1.5,-0.7%,-6.0%,11.9µM*,1.6%
COC(=O)c1cc2sc(Cl)cc2n1CC(=O)Nc1cc(C)cc(C)c1,-3.6%,.,.,-10.3%[59 µM],.,.
CCOC(=O)c1c(C)n(-c2ccccc2)c2ccc(OC(=O)c3cc(OC)cc(OC)c3)cc12,-7.3%,.,.,-47.4%[59 µM],.,.
COc1ccc(-c2cc(-c3ccc4c(c3)NC(=O)CO4)nc3c2COc2ccc(C)cc2-3)cc1,4.4%,.,.,1.4%[59 µM],.,.
Cc1ccc(CNC(=O)C2CCN(S(=O)(=O)c3c(C)noc3/C=C/c3ccco3)CC2)cc1,-11.5%,-1.4,0.0%,?,-4.4%,39.8µM*
CC(C)Oc1ccccc1C1C=C(C(=O)O)Nc2ncnn21 (configuration not stated),-12.2%,.,.,14.1µM*,.,.
COc1ccc(Nc2c3ccccc3nc3ccccc23)cc1,9.4%,-2.3,-3.8%,39.8µM*,-16.7%,-4.4%
CCC1CCCCN1C(=O)Cn1c(=O)n(-c2ccc(Cl)c(Cl)c2)c(=O)c2c(C)c(C(=O)N(C)C)sc21 (configuration not stated),12.6%,.,.,4.0%[59 µM],.,.
Cc1ccc(NC(=O)CN2C(=O)S/C(=C\c3ccc(OCC(=O)O)c(Br)c3)C2=O)cc1,-23.8%,-2.2,1.1%,44.7µM*,?,-12.4%
Cc1ccc(-c2nnn(CC(=O)N(Cc3ccccc3)C(C(=O)NC3CCCC3)c3ccncc3)n2)o1 (configuration not stated),4.2%,-1.8,0.0%,22.4µM*,-16.5%,-27.6%
CC[C@@H](c1ccccc1)n1c(=O)n2n(c1=O)[C@H]1[C@H](O)[C@H]3O[C@H]3C(=O)[C@H]1CC2,.,.,.,.,.,9.4%
COCCCN1C(=O)C(=O)/C(=C(/O)c2ccc(S(=O)(=O)N3CCOCC3)cc2)C1c1ccc(OC)cc1 (configuration not stated),12.8%,-8.2,-0.8%,39.8µM*,-13.3%,4.9%
Cc1ccc(CNc2ncc(-c3ccccc3)n2C)o1,1.4%,-2.9,-3.7%,.,-4.0%,-18.1%
CCN(CC)CCCn1c2c(c(SCC(=O)Nc3ccc(C)c(F)c3)nc1=O)CCC2,-3.4%,0.9,-1.9%,56.2µM*,-1.3%,.
CC(C)Oc1cccc(C(=O)NC(=S)Nc2ccc(N3CCN(C)CC3)cc2)c1,-10.3%,-3.4,-22.8%,.,-16.0%,70.8µM*
